From ChEMBL document CHEMBL3988442, “University of Dundee, Small-Polar-MMV Screening Library” (2021) come the findings set out here.

Each structure is given as a SMILES string. For some assays here: Measured potencies and affinities stand elsewhere.

Common to all, as to set-up: scale not given: direction of the effect not stated beside the values
The target in test [1] is Protein translocase subunit SecA (Escherichia coli (strain K12)) (UniProt P10408). Briefly: Assay to Identify E. coli SecA ATPase Inhibitors. The following applies: 30 µM. The format is functional.
Sequence of Protein translocase subunit SecA (Escherichia coli (strain K12)) (P10408 whole entry): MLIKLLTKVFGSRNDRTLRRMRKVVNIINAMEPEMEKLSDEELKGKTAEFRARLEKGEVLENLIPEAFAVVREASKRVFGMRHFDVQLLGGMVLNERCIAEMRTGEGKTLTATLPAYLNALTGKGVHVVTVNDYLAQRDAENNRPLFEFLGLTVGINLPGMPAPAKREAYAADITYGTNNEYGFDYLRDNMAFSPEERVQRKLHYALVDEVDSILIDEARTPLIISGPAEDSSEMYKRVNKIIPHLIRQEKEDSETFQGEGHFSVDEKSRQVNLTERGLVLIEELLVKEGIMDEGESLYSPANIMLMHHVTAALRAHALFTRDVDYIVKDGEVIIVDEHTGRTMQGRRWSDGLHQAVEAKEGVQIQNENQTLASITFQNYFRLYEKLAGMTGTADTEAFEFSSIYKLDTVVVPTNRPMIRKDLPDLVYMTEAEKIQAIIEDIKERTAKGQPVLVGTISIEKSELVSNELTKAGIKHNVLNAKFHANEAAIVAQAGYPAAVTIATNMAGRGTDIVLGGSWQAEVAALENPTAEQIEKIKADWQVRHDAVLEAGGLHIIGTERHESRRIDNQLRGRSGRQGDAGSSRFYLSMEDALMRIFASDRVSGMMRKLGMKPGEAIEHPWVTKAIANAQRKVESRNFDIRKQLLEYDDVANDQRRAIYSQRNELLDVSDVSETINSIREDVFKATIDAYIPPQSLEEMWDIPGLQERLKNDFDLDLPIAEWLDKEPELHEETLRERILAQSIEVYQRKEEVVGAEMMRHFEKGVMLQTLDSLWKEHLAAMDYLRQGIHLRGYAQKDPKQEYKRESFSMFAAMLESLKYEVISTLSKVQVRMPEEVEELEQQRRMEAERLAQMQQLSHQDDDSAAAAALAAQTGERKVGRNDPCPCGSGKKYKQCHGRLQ
Test [2] addresses T1, Ubiquitin-activating enzyme e1, putative (Leishmania donovani (strain BPK282A1)) (UniProt E9BSI1).
T1 sequence (whole entry): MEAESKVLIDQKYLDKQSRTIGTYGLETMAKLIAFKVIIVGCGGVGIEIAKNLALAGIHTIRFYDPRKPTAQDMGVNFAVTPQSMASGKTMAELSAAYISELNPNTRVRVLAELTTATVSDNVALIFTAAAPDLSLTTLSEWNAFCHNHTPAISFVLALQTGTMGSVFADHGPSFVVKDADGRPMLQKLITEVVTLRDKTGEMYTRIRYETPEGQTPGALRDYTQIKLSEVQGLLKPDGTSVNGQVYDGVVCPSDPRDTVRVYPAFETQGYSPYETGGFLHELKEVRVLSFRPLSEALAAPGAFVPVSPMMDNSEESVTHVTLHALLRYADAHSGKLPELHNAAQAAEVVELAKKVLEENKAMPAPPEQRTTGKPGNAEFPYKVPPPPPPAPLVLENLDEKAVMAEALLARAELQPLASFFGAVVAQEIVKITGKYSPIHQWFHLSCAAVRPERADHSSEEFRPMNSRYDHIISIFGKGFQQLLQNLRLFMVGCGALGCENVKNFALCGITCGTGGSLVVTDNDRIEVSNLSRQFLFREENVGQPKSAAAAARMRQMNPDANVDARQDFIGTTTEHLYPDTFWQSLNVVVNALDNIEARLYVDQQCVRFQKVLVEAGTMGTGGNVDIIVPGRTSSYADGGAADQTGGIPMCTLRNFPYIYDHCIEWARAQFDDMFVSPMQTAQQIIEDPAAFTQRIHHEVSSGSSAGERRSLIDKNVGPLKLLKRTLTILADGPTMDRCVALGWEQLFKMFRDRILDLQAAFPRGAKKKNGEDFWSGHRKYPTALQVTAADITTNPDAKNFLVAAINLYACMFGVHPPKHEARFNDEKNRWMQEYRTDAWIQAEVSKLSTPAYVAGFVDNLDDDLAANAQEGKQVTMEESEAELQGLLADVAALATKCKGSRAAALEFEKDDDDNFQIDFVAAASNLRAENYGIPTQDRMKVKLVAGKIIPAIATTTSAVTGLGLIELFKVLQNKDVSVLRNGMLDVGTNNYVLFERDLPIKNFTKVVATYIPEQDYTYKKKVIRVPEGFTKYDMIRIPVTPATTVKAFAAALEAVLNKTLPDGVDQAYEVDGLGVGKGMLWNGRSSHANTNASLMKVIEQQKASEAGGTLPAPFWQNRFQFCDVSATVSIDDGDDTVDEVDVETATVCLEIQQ
Briefly: Leishmania donovani Ubiquitin Activating Enzyme (LdE1). Type of test: functional. The following applies: 30 µM.

The target in test [3] is Sialic acid-binding Ig-like lectin 9 (Homo sapiens) (UniProt Q9Y336). Kind of test: Hs-Siglec9 ALPHAscreen SOP 20170721. The following applies: 10 µM. (In Alpha technology, singlet oxygen from a donor bead excites a nearby acceptor bead.)
Sequence of Sialic acid-binding Ig-like lectin 9 (Homo sapiens) (Q9Y336 whole entry): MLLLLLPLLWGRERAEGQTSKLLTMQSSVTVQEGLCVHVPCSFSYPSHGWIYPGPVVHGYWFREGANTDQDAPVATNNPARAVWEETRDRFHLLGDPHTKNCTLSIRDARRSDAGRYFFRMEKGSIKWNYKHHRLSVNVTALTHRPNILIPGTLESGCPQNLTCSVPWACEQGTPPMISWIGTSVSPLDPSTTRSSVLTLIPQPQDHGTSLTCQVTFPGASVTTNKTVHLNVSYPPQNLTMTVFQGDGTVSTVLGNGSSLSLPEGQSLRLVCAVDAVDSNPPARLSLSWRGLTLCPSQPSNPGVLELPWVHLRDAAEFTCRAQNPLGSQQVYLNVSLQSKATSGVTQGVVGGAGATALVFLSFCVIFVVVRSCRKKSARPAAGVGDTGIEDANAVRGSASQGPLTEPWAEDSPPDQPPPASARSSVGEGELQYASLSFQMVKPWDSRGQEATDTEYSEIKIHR
The next test deals with Trypanosoma cruzi. Briefly: Trypanosoma cruzi phosphomannomutase and mannose-1-phosphate guanylyltransferase assay. The format is functional. The following applies: 10 µM.
The target of test [4] is T2, Arginase-2, mitochondrial (Homo sapiens) (UniProt P78540).
T2 sequence (whole entry): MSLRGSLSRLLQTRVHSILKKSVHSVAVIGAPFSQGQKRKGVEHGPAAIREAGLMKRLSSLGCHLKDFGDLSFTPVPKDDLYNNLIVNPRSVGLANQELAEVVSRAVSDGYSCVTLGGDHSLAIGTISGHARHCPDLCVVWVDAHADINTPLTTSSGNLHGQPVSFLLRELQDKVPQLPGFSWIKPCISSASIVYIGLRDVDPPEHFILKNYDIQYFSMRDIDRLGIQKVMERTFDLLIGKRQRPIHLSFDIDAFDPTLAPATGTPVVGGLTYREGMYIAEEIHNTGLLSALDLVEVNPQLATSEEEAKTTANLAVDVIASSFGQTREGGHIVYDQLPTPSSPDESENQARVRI
Kind of test: in vitro enzyme assay to detect the production of urea directly proportional to the activity of Arginase II. Also: in the data most compounds retested in dose-response had high values. Type of test: functional. Conditions: 33.3 µM.

Test [5] deals with T3, Proteasome subunit beta (Trypanosoma cruzi) (UniProt O96673).
T3 sequence (whole entry): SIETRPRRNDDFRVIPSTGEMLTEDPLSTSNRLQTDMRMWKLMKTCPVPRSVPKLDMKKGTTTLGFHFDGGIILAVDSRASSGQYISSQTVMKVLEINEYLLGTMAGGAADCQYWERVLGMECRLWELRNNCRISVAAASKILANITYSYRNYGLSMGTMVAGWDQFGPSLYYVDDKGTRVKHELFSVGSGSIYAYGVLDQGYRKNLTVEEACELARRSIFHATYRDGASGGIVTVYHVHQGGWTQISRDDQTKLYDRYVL
Kind of test: Trypanosoma cruzi proteasome chymotrypsin-like activity (TcProtChymo) assay. Also: in the data most compounds retested in dose-response had high values. Type of test: functional. Conditions: 9.37 µM.

The species named for another test is Homo sapiens. Briefly: To identify inhibition of the IFN signalling (Jak-Stat) pathway via expression of an eGFP reporter gene under the control of an IFN-stimulated response element (ISRE) containing MxA promoter. Type of test: functional. Conditions: 30 µM. For orientation: In a reporter assay the amount or activity of a reporter protein is the signal.
Test [6] deals with T4, Tyrosyl-tRNA synthetase, putative (Trypanosoma cruzi (strain CL Brener)) (UniProt Q4DSP6).
T4 sequence (whole entry): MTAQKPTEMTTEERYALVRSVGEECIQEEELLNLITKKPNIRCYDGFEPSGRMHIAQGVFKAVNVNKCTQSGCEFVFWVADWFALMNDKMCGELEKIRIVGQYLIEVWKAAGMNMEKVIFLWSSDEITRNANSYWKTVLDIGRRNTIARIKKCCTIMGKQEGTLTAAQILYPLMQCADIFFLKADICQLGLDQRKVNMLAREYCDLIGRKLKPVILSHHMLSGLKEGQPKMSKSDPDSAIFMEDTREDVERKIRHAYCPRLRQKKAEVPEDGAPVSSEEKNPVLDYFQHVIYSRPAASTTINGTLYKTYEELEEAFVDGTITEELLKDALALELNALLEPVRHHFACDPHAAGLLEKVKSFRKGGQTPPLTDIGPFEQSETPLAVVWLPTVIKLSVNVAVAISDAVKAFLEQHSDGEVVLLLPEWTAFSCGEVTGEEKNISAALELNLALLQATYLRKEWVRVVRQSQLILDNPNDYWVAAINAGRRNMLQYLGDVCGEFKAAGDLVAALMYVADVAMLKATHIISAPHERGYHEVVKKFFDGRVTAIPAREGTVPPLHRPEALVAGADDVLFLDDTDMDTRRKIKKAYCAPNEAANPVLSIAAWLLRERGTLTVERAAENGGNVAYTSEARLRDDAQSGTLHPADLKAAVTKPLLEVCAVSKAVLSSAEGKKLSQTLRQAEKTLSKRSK
Kind of test: Trypanosoma cruzi tyrosyl tRNA synthetase (TcYRS) _High Tyrosine SOP. Also: in the data most compounds retested in dose-response had high values. The format is functional. Conditions: 30 µM.

The target of test [7] is T4, Tyrosyl-tRNA synthetase, putative (Trypanosoma cruzi (strain CL Brener)). Briefly: Trypanosoma cruzi tyrosyl tRNA synthetase (TcYRS) SOP. Type of test: functional. The following applies: 30 µM.
Test [8] deals with Chromo domain-containing protein 1 (Saccharomyces cerevisiae (strain ATCC 204508 / S288c) (Baker's yeast)) (UniProt P32657). Briefly: ScCHD-1 Enzyme Inhibition Assay. Also: in the data most compounds retested in dose-response had high values. Type of test: functional. The following applies: 30 µM.
Sequence of Chromo domain-containing protein 1 (Saccharomyces cerevisiae (strain ATCC 204508 / S288c) (Baker's yeast)) (P32657 whole entry, the tested form may be a part): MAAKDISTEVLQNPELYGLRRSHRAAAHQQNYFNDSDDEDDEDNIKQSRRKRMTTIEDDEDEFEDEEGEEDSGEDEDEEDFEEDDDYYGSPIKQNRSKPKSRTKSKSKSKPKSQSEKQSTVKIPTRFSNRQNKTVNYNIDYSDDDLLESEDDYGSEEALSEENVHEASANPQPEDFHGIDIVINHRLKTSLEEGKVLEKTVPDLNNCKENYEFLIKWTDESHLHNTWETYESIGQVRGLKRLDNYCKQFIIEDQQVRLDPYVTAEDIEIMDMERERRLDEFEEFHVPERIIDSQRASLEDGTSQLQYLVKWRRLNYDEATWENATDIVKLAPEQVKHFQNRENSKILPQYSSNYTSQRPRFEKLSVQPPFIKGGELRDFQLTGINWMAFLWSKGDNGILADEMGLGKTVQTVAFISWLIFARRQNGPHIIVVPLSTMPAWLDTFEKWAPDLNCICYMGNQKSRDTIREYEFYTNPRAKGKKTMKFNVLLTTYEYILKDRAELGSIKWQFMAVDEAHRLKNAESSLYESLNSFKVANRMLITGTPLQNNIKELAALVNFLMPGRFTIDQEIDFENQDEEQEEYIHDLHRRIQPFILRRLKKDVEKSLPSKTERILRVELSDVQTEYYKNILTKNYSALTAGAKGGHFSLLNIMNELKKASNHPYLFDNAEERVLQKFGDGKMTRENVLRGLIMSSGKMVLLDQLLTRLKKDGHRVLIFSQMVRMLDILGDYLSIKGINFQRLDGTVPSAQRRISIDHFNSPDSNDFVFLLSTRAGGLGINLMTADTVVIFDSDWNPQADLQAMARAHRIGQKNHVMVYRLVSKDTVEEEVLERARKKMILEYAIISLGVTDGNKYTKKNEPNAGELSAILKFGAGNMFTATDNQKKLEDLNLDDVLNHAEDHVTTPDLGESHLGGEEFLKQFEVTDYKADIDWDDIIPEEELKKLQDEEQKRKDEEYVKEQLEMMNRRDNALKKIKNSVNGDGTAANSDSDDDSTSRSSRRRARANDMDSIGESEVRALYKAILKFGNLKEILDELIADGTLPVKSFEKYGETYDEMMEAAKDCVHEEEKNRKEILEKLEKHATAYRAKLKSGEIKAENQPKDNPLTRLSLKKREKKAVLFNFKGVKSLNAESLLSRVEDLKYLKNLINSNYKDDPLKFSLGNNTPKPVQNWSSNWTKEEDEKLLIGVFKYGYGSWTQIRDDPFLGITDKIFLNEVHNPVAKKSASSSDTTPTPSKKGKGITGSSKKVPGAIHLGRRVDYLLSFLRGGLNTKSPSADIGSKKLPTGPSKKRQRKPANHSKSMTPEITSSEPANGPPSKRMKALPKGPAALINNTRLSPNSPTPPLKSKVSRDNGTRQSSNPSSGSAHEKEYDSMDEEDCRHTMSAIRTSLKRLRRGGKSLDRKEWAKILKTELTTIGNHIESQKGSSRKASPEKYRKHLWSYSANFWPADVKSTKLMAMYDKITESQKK

In the case of `O=S(=O)(CCCN1CCCC1Cn1cccn1)c1ccccc1` (stereo not given), the Percent Effect in test [1] was -5.34%; in test [2], 7.79%; in test [3], 19.1%; in the test on Trypanosoma cruzi it was -2.24%; in test [4], -0.205%; in [5], 7.19%. The Percent Effect is 2.19% in the test filed under Homo sapiens, 6.86% in test [6], 16.5% in [7] and -5.4% in [8].

With `Cc1nn2cccnc2c1C(=O)N1CCCC(Nc2ccccc2)C1` (stereo not given), the Percent Effect in [1] is -3.41%; in [2] it was 0%; in test [3] it was 1%; with Trypanosoma cruzi, -0.803%; in test [4] it was 7.54%; in test [5] it was -2.46%. Moreover, the Percent Effect is -3.46% in the test filed under Homo sapiens, 5.79% in test [6], 5.13% in test [7] and 8.56% in test [8].

As to `CN(C)c1cc2c(nn1)CCN(C(=O)Cc1noc3ccccc13)C2`, the Percent Effect is -0.898% in test [1]; 0% in [2]; -2.79% in test [3]; 6.85% in the test on Trypanosoma cruzi; 2.87% in test [4]; -0.427% in test [5]. The Percent Effect in the test listed under Homo sapiens is -24.3%; in [6] it was 4.31%; in [7], -1.21%; in [8], -2.37%.

Regarding `CCN(C(=O)c1ccc(-n2ncc(C#N)c2N)cc1)C1CCCC1`, the Percent Effect was -1.54% in [1]; 15.6% in [2]; 1.83% in test [3]; -0.187% in the test on Trypanosoma cruzi; -5.12% in test [4]; 6.67% in test [5]. The Percent Effect in the test filed under Homo sapiens is 3.59%; in test [6], -14.7%; in [7], 16.5%; in test [8], -7.19%.

Consider `CC(=O)N1CCc2c(nc(-c3ccccn3)nc2N(C)CC(O)CO)C1` (stereo not given), for which the Percent Effect is -7.71% in test [1]; 8.11% in [2]; 3.94% in test [3]; 2.62% in the test on Trypanosoma cruzi; 5.25% in test [4]; 3.94% in [5]. Besides, the Percent Effect in the test listed under Homo sapiens was -12.5%; in test [6], 14.4%; in test [7], 21.9%; in test [8] it was -1.31%.

As for `CCNC(=O)c1ccc(CNCc2c(C)nn(C)c2N(C)C)cc1`, the Percent Effect is -4.63% in [1]; 21.3% in test [2]; 1.18% in test [3]; 5.62% in the test with Trypanosoma cruzi; -0.444% in test [4]; 22.3% in test [5]. For the same compound, the Percent Effect in the test listed under Homo sapiens is 2.98%; in [6] it was 4.74%; in test [7], 12.8%; in [8], -11.6%.

As to `CC(Cn1cccn1)NC(=O)NCc1cccnc1OC1CCCC1` (stereo not given), the Percent Effect in test [1] is -2.7%; in [2] it was 8%; in test [3], -3.26%; in the test with Trypanosoma cruzi, 4.42%; in [4], 0.887%; in [5], 8.06%. Besides, the Percent Effect in the test filed under Homo sapiens is -10.3%; in [6], 0.526%; in test [7], 10.3%; in test [8], -8.77%.

Turning to `O=C1CC(c2ccncc2)C2(CCN(CCO)CC2)N1` (stereo not given), the Percent Effect was -2.64% in [1]; 3.9% in test [2]; -0.555% in test [3]; 5.55% with Trypanosoma cruzi; -3.64% in test [4]; 8.91% in test [5]. The Percent Effect was -9.49% in the test listed under Homo sapiens, -0.526% in [6], 2.56% in [7] and 17.5% in [8].

Regarding `Cc1c[nH]cc1C(=O)N1CCN(CCc2cccs2)CC1`, the Percent Effect in test [1] is -4.85%; in [2], 5.13%; in test [3] it was -6.52%; in the test on Trypanosoma cruzi it was 3.29%; in [4] it was 2.05%; in test [5] it was -3.67%. The Percent Effect in the test filed under Homo sapiens turned out to be 3.15%; in [6], 5.26%; in test [7], 8.43%; in test [8] it was 0.816%.

Regarding `CN(Cc1ccsc1)C(=O)CN1CCOC(Cn2cccn2)C1` (stereo not given), the Percent Effect in test [1] is -9.25%; in [2] it was 7.79%; in [3], -1.67%; with Trypanosoma cruzi it was -1.49%; in test [4] it was -0.615%; in [5] it was -3.51%. Moreover, the Percent Effect was 19.9% in the test filed under Homo sapiens, 0% in test [6], -16.5% in [7] and -7.08% in test [8].

As for `COc1cc(C(=O)N2CCCS2(=O)=O)ccc1C`, the Percent Effect in [1] is -4.9%; in test [2], -2.67%; in [3], -1.38%; in the test on Trypanosoma cruzi it was 4.82%; in [4] it was -3.99%; in [5] it was 14.7%. The Percent Effect in the test filed under Homo sapiens is 1.35%; in test [6] it was 4.74%; in test [7], 10.3%; in [8], -8.07%.
